Data taken from PubChem BioAssay.
Activity calls are given as the source filed them. The rule behind the calls is not given here.

What follows are compounds tested against Pantothenate synthetase (Mycobacterium tuberculosis (strain ATCC 25618 / H37Rv)) (UniProt P9WIL5) (assay: Coupled enzyme confirmation of inhibitors against recombinant Mtb PanC (AID 375;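 note: 0% = full reaction with vehicle and 100% = no enzyme background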)). Settings: coupled enzyme assay; at 10 µM, active compounds read high.
Sequence of Pantothenate synthetase (Mycobacterium tuberculosis (strain ATCC 25618 / H37Rv)) (P9WIL5 whole entry, looked up): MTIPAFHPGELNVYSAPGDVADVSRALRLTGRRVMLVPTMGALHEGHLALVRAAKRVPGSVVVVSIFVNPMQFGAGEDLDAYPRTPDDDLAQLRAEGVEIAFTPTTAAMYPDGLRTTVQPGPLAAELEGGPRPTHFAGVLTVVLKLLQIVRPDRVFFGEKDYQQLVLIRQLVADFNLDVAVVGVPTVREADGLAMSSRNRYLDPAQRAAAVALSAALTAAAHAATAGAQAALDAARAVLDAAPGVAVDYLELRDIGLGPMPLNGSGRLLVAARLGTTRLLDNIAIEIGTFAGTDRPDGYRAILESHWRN
For `CC(=O)c1ccccc1OCCn1nnc(-c2ccc(C)cc2)n1`, the inhibition was 0% (inactive). `COc1ccc(-c2nc3c(n2O)CCC/C3=N\O)cc1` was tested, and the inhibition was 0% (inactive). `CC1Cc2nc(SCC(=O)Nc3ccccc3F)n(C)c(=O)c2S1` (configuration not stated) was tested, and the inhibition was 7% (inactive). In the case of `O=C(Cn1ncc2c(=O)oc3ccccc3c21)Nc1nc2ccccc2s1`, the inhibition is reported as 0% (inactive). `Cc1cc(C)nc(SC2=CS(=O)(=O)c3ccccc32)n1` was tested, and the inhibition was 0% (inactive). `O=C(C1CCCN(S(=O)(=O)c2cccnc2)C1)N1CCN(c2ccccn2)CC1` (configuration not stated) was tested, and the inhibition was 0% (inactive). With `Cc1cccc(Nc2ncc3c(n2)CC(c2ccco2)CC3=O)c1` (configuration not stated) the inhibition was 1% (inactive). For `CCOC(=O)c1c(NC(=O)CSc2nnc(-c3cccnc3)o2)sc(C)c1C`, the inhibition was 4% (inactive). For `COc1ccc(NC(=O)NCCN2C(=O)C3C4C=CC(C4)C3C2=O)cc1` (configuration not stated), the inhibition was 1% (inactive). In the case of `Cc1ncc([N+](=O)[O-])n1CC(O)CCl` (configuration not stated), the inhibition is reported as 0% (inactive). For `COc1cc(C(=O)Nc2ccc3c(c2)C(=O)N(CCC(=O)O)C3=O)cc(OC)c1OC`, the inhibition was 0% (inactive). In the case of `CCOC(=O)N1CCN(c2cc(=O)n(-c3ccccc3Cl)c(=O)[nH]2)CC1`, the inhibition is reported as 0% (inactive). `CCCn1c(SCC(=O)N2CCCc3ccccc32)nnc1-c1ccccn1` was tested, and the inhibition was 3% (inactive). In the case of `Nc1nc(C2C(=O)CCCC2=O)cs1`, the inhibition is reported as 0% (inactive). For `CCOC(=O)c1ccccc1NC1c2ccccc2C(=O)N1C1CCN(C(=O)OCC)CC1` (configuration not stated), the inhibition was 2% (inactive). In the case of `O=S(=O)(c1ccc2c(c1)nc1n2CCC1)N1CCOCC1`, the inhibition is reported as 0% (inactive). With `CCOC(=O)N1CCN(C(=O)Nc2ccc3oc(C)nc3c2)CC1` the inhibition was 7% (inactive).
